This passage reports growth results from PubChem BioAssay (NCI).

The structures appear in SMILES notation. Values joined by “and” are separate entries in the source; they are usually repeats but may differ in a detail not shown here. Equal entries are not always repeated. This is part of a sample that, as a whole, favours compounds with a hit. Of some 83,000 tested, about 20% had one in any assay.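 Percent growth is the endpoint: 0 to 100 indicates growth inhibition (40 means 60% inhibition), 0 means no net growth, and negative values indicate cell death.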 Active and inactive are the calls of the source. Rule for the calls: active = growth percent below 10; inactive = the rest.

Common to all, as to test: NCI-60 one-dose screen, 48 h (100 = growth as untreated, 0 = no growth, -100 = all killed)
Holding throughout (details): 10 µM unless noted

For test [1], the system named is DU-145 prostate.
In test [2] the test system is K-562 leukemia.
For test [3], the system named is MALME-3M melanoma.
Test [4] deals with MDA-MB-231 breast.
Test [5] concerns RXF 393 renal.
Test [6] deals with SF-268 CNS.
Test [7] relates to SF-539 CNS.
Test [8] deals with UACC-257 melanoma.
Test [9] relates to M14 melanoma.
In test [10] the test system is SF-295 CNS.

Regarding `O=C(Cc1cccc2ccccc12)N/N=C/c1ccc2c(c1)CCC2`, the growth is 96.6% (inactive) in test [1]; 17.3% (inactive) in test [2]; 63.6% (inactive) in [3]; 75% (inactive) in test [4]; 86% (inactive) in test [5]; 82.3% (inactive) in test [6]. Further, the growth in test [7] was 83% (inactive); in test [8] it was 87.3% (inactive); in [9] it was 77.9% (inactive).

As to `CC1=NN(c2ccccc2)C(=O)C1C(=O)c1ccccc1` (stereo not given), the growth is 103% (inactive) in test [1]; 97.6% (inactive) in [3]; 97.1% (inactive) in [4]; 140% (inactive) in [5]; 95.4% (inactive) in test [6]; 97.7% (inactive) in [10]. The growth is 116% (inactive) in test [7], 94.3% (inactive) in test [8] and 104% (inactive) in test [9].

Regarding `CNc1ccc2nc3ccc(=[N+](C)C)cc-3sc2c1`, the growth is 42.4% (inactive) and 7.81% (active) in [1]; 8.78% (active) and 22.8% (inactive) in test [2]; -28.2% (active) and -24.3% (active) in test [3]; 4.03% (active) and -13.7% (active) in test [4]; 58.3% (inactive) and 32.9% (inactive) in [5]; 5.13% (active) and 2.8% (active) in [6]. The growth in [10] was -7.68% (active) and 7.95% (active); in test [7], -6.95% (active) and -15.6% (active); in [8] it was -22.2% (active) and -27.4% (active); in test [9], 3.79% (active) and -23.3% (active).

Turning to `CCN(CC)CCc1nc(-c2ccccc2)no1`, the growth is 118% (inactive) in test [2]; 86.2% (inactive) and 120% (inactive) in [3]; 67.6% (inactive) and 110% (inactive) in test [4]; 74.5% (inactive) and 113% (inactive) in [5]; 79.9% (inactive) and 98.3% (inactive) in [6]; 105% (inactive) and 101% (inactive) in test [10]. Further, the growth in test [7] was 83.5% (inactive) and 109% (inactive); in test [8], 87.2% (inactive) and 90.3% (inactive); in test [9], 87.9% (inactive) and 98.5% (inactive).

Take `Nc1ccn(C2OC(CO)C(O)C2O)c(=O)n1` (stereo not given): the growth in [1] is 24% (inactive) and 12.2% (inactive) and 114% (inactive); in [4], 110% (inactive) [middle of 4 runs]; in test [5] it was 90.6% (inactive) and 33.4% (inactive) and 134% (inactive); in test [6], 35.8% (inactive) and 41.2% (inactive) and 104% (inactive).

Turning to `OCc1ccccn1`, the growth in test [1] was 100% (inactive); in test [3] it was 115% (inactive); in test [4], 114% (inactive); in test [5] it was 111% (inactive); in test [6] it was 107% (inactive); in [10], 94.7% (inactive). Also, the figures for the growth in test [7], in test [8] and in [9] were 104% (inactive), 104% (inactive) and 108% (inactive), respectively.

Regarding `O=C(O)CSCc1nc2ccccc2[nH]1`, the growth in [1] is 111% (inactive); in test [3], 127% (inactive); in test [4], 98.4% (inactive); in test [5] it was 112% (inactive); in test [6], 99.2% (inactive); in test [10] it was 112% (inactive). For the same molecule, the figures for the growth in [7], in test [8] and in test [9] were 103% (inactive), 111% (inactive) and 97.4% (inactive), respectively.

`CCOC(=O)C(CNc1ccccc1)C(=O)OCC`: the growth in test [1] was 109% (inactive); in test [2], 100% (inactive); in test [3], 115% (inactive); in test [4] it was 103% (inactive); in test [5] it was 98.4% (inactive); in test [6], 100% (inactive). Further, the figures for the growth in test [10], in test [7] and in test [9] were 101% (inactive), 101% (inactive) and 109% (inactive), respectively.

Consider `O=C=NC(c1ccccc1)(c1ccccc1)c1ccccc1`, for which the growth in test [1] was 106% (inactive); in test [3] it was 95.2% (inactive); in test [4], 97.5% (inactive); in test [5], 129% (inactive); in [6], 104% (inactive); in test [10], 98% (inactive). In addition, the growth in test [7] was 110% (inactive); in test [8], 107% (inactive); in test [9], 101% (inactive).

Take `CC(=O)C(/C=N/C(N)=O)=C(/C)O`: the growth was 118% (inactive) in [1]; 106% (inactive) in test [3]; 96.5% (inactive) in test [4]; 114% (inactive) in [5]; 109% (inactive) in [6]; 101% (inactive) in test [10]. Further, the figures for the growth in test [7], in [8] and in test [9] were 103% (inactive), 97.3% (inactive) and 108% (inactive), respectively.

Consider `C[N+](C)(C)CN1C(=O)c2ccccc2C1=O`, for which the growth in test [1] was 113% (inactive); in test [2], 92% (inactive); in test [4] it was 114% (inactive); in test [5], 105% (inactive); in test [6], 110% (inactive); in test [7] it was 99.5% (inactive). Also, the growth in test [8] is 97.8% (inactive); in test [9], 103% (inactive).

`O=C(O)c1cc(C(=O)O)cc([N+](=O)[O-])c1`: the growth in test [1] was 116% (inactive); in test [3] it was 95.2% (inactive); in test [4], 105% (inactive); in test [5] it was 123% (inactive); in test [6] it was 111% (inactive); in test [10] it was 93.4% (inactive). Besides, the growth was 100% (inactive) in [7] and 103% (inactive) in test [8].

Turning to `CCCCCCCCCCCCCCCCOc1ccc(C)cc1`, the growth is 110% (inactive) in test [1]; 108% (inactive) in test [2]; 103% (inactive) in test [3]; 100% (inactive) in [4]; 118% (inactive) in test [5]; 114% (inactive) in test [6]. In addition, the results for the growth in [7], in test [8] and in [9] were 93.2% (inactive), 111% (inactive) and 111% (inactive), respectively.

In the case of `O=C(/C=C/c1ccccn1)c1ccccc1O`, the growth in [1] was 76.4% (inactive) and 71% (inactive); in test [3], 70.1% (inactive) and 107% (inactive); in test [4] it was 70.4% (inactive) and 95.9% (inactive); in [5], 31.8% (inactive) and 56.4% (inactive); in test [6], 72.4% (inactive) and 61.6% (inactive); in test [10], 68.9% (inactive) and 91.6% (inactive). For the same molecule, the growth was 42.1% (inactive) and 80.9% (inactive) in test [7]; 49.9% (inactive) and 84.9% (inactive) in test [8]; 72.5% (inactive) and 82.3% (inactive) in test [9].
